Laboratory results taken from the supplement of paper PMC9117331.

Columns and labels:
Conditions in all cases: 0.5 µM; time after treatment 48 h; PC9 signalome
[1] = tested on: PC9; assay: AKT reporter activity score (signed KS statistic vs DMSO) (signed KS statistic (-1 to 1)); higher = stronger activation of the pathway reporter relative to DMSO
[2] = tested on: PC9; assay: RAR reporter activity score (signed KS statistic vs DMSO) (signed KS statistic (-1 to 1)); higher = stronger activation of the pathway reporter relative to DMSO
[3] = tested on: PC9; assay: PKC reporter activity score (signed KS statistic vs DMSO) (signed KS statistic (-1 to 1)); higher = stronger activation of the pathway reporter relative to DMSO
[4] = tested on: PC9; assay: PKA reporter activity score (signed KS statistic vs DMSO) (signed KS statistic (-1 to 1)); higher = stronger activation of the pathway reporter relative to DMSO
[5] = tested on: PC9; assay: p38 reporter activity score (signed KS statistic vs DMSO) (signed KS statistic (-1 to 1)); higher = stronger activation of the pathway reporter relative to DMSO
[6] = tested on: PC9; assay: HIF reporter activity score (signed KS statistic vs DMSO) (signed KS statistic (-1 to 1)); higher = stronger activation of the pathway reporter relative to DMSO
[7] = tested on: PC9; assay: ERK reporter activity score (signed KS statistic vs DMSO) (signed KS statistic (-1 to 1)); higher = stronger activation of the pathway reporter relative to DMSO
[8] = tested on: PC9; assay: JNK reporter activity score (signed KS statistic vs DMSO) (signed KS statistic (-1 to 1)); higher = stronger activation of the pathway reporter relative to DMSO
[9] = tested on: PC9; assay: WNT reporter activity score (signed KS statistic vs DMSO) (signed KS statistic (-1 to 1)); higher = stronger activation of the pathway reporter relative to DMSO
[10] = tested on: PC9; assay: NFkB reporter activity score (signed KS statistic vs DMSO) (signed KS statistic (-1 to 1)); higher = stronger activation of the pathway reporter relative to DMSO
[11] = tested on: PC9; assay: YAP/TAZ reporter activity score (signed KS statistic vs DMSO) (signed KS statistic (-1 to 1)); higher = stronger activation of the pathway reporter relative to DMSO

Row | SMILES | AKT reporter activity score [1] | RAR reporter activity score [2] | PKC reporter activity score [3] | PKA reporter activity score [4] | p38 reporter activity score [5] | HIF reporter activity score [6] | ERK reporter activity score [7] | JNK reporter activity score [8] | WNT reporter activity score [9] | NFkB reporter activity score [10] | YAP/TAZ reporter activity score [11]
1 | CO[C@H]1C[C@@H]2CC[C@@H](C)[C@@](O)(O2)C(=O)C(=O)N2CCCC[C@H]2C(=O)O[C@H]([C@H](C)C[C@@H]2CC[C@@H](O)[C@H](OC)C2)CC(=O)[C@H](C)/C=C(\C)[C@@H](O)[C@@H](OC)C(=O)[C@H](C)C[C@H](C)/C=C/C=C/C=C/1C [Rapamycin (Sirolimus)] | 0.0788 | -0.291 | -0.0424 | 0.0838 | -0.0405 | -0.242 | 0.0931 | -0.0966 | 0.0535 | 0.0606 | 0.12
2 | CC(C)n1nc(-c2cc3cc(O)ccc3[nH]2)c2c(N)ncnc21 | -0.0564 | -0.222 | -0.0669 | 0.116 | 0.0578 | -0.329 | -0.108 | -0.0693 | 0.0845 | 0.195 | 0.186
3 | O=C(Nc1cc(C(F)(F)F)cc(C(F)(F)F)c1)c1cc(Cl)ccc1O | -0.694 | 0.372 | 0.146 | -0.27 | 0.0561 | 0.485 | -0.0507 | 0.113 | 0.101 | 0.111 | 0.257
4 | Cc1ccc([N+](=O)[O-])cc1S(=O)(=O)N(C)/N=C/c1cnc2ccc(Br)cn12 | -0.252 | 0.101 | 0.105 | -0.347 | -0.118 | 0.178 | -0.147 | 0.157 | 0.207 | 0.0772 | 0.169
5 | CC(C)NC[C@@H](C(=O)N1CCN(c2ncnc3c2[C@H](C)C[C@H]3O)CC1)c1ccc(Cl)cc1 [Ipatasertib (GDC-0068)] | -0.688 | -0.297 | -0.0598 | 0.241 | -0.0739 | -0.228 | 0.0863 | -0.0989 | 0.0644 | 0.0919 | -0.0823
6 | COc1ccc(-c2ccc3c(N4CCOCC4)nc(N4C[C@@H](C)O[C@@H](C)C4)nc3n2)cc1CO | -0.124 | -0.302 | -0.0717 | -0.114 | -0.0964 | -0.246 | 0.079 | 0.0459 | 0.0519 | 0.0599 | -0.085
7 | CCN1CCN(Cc2ccc(Nc3ncc(F)c(-c4cc(F)c5nc(C)n(C(C)C)c5c4)n3)nc2)CC1 | -0.454 | 0.2 | 0.128 | -0.473 | -0.118 | 0.484 | 0.0461 | 0.34 | 0.767 | 0.239 | 0.183
8 | CN1CCN(c2nc(C3=C(c4c[nH]c5ccccc45)C(=O)NC3=O)c3ccccc3n2)CC1 [Sotrastaurin (AEB071)] | 0.195 | -0.104 | 0.0333 | 0.144 | 0.268 | 0.0348 | -0.0912 | 0.155 | 0.0742 | -0.26 | -0.0765
9 | CC(C)n1nc(-c2ccc3oc(N)nc3c2)c2c(N)ncnc21 | -0.075 | 0.0862 | 0.0627 | 0.217 | -0.392 | -0.124 | -0.188 | -0.194 | 0.164 | 0.0979 | 0.144
10 | C#CCC(Cc1cnc2nc(N)nc(N)c2n1)c1ccc(C(=O)N[C@@H](CCC(=O)O)C(=O)O)cc1 (some centres undefined) [Pralatrexate(Folotyn)] | -0.334 | 0.231 | 0.0797 | -0.237 | -0.0729 | 0.149 | -0.257 | 0.0731 | 0.0527 | 0.0639 | 0.223
11 | COc1cc2ncnc(Nc3ccc(F)c(Cl)c3)c2cc1OCCCN1CCOCC1 [Gefitinib (Iressa)] | -0.363 | 0.5 | 0.0998 | -0.3 | -0.282 | 0.136 | -0.664 | 0.166 | 0.25 | 0.184 | 0.4
12 | Cc1cc(C(=O)NOCCO)c(Nc2ccc(I)cc2F)n(C)c1=O | -0.0809 | 0.337 | 0.0992 | -0.257 | 0.108 | 0.0532 | -0.629 | 0.22 | 0.0922 | 0.224 | 0.448
13 | CO[C@H]1C[C@@H]2CC[C@@H](C)[C@@](O)(O2)C(=O)C(=O)N2CCCC[C@H]2C(=O)O[C@H]([C@H](C)C[C@@H]2CC[C@@H](OP(C)(C)=O)[C@H](OC)C2)CC(=O)[C@H](C)/C=C(\C)[C@@H](O)[C@@H](OC)C(=O)[C@H](C)C[C@H](C)/C=C/C=C/C=C/1C [Deforolimus (MK-8669)] | 0.241 | -0.292 | -0.044 | 0.262 | 0.178 | -0.232 | 0.0405 | -0.0745 | 0.0613 | 0.151 | 0.142
14 | COc1cc2ncnc(Nc3ccc(F)c(Cl)c3)c2cc1NC(=O)/C=C/CN1CCCCC1 | -0.392 | 0.516 | 0.0863 | -0.547 | -0.404 | 0.138 | -0.698 | -0.159 | 0.343 | 0.23 | 0.338
15 | Cc1nc(NC(=O)N2CCC[C@H]2C(N)=O)sc1-c1ccnc(C(C)(C)C(F)(F)F)c1 [Alpelisib (BYL719)] | -0.308 | 0.0272 | -0.0493 | -0.0979 | 0.131 | -0.123 | 0.0754 | -0.0947 | 0.0988 | 0.0495 | -0.125
16 | CC(=O)Nc1cccc(-n2c(=O)n(C3CC3)c(=O)c3c(Nc4ccc(I)cc4F)n(C)c(=O)c(C)c32)c1 | 0.278 | 0.158 | -0.0489 | -0.226 | 0.0617 | -0.114 | -0.491 | 0.181 | 0.129 | 0.158 | 0.324
17 | COc1ccc(-c2cc3c(C)nc(N)nc3n([C@H]3CC[C@H](OCCO)CC3)c2=O)cn1 | -0.424 | 0.107 | -0.0883 | -0.172 | -0.364 | -0.153 | 0.0981 | -0.166 | 0.0844 | -0.0647 | 0.155
18 | COc1ncc(-c2ccc3nccc(-c4ccnnc4)c3c2)cc1NS(=O)(=O)c1ccc(F)cc1F | -0.778 | 0.43 | 0.0478 | -0.254 | -0.499 | 0.0783 | -0.33 | -0.305 | 0.123 | 0.192 | 0.18
19 | CCN(CC)CCNC(=O)c1c(C)[nH]c(/C=C2\C(=O)Nc3ccc(F)cc32)c1C [Sunitinib Malate (Sutent)] | 0.076 | -0.28 | -0.0463 | 0.13 | 0.139 | -0.147 | 0.0665 | 0.0727 | -0.103 | -0.134 | -0.0629
